# Source: the supplement of paper PMC3334620
# In all, about 33,000 sequences were measured (“E-score (-0.5 to 0.5)”: median about -0.011, highest 2% from about 0.28 on). What follows is part of a selection rich in the highest values, with near analogues and random picks from the rest.
# Molecular target: T1, Gcr1 (UniProt P07261)
# T1 sequence: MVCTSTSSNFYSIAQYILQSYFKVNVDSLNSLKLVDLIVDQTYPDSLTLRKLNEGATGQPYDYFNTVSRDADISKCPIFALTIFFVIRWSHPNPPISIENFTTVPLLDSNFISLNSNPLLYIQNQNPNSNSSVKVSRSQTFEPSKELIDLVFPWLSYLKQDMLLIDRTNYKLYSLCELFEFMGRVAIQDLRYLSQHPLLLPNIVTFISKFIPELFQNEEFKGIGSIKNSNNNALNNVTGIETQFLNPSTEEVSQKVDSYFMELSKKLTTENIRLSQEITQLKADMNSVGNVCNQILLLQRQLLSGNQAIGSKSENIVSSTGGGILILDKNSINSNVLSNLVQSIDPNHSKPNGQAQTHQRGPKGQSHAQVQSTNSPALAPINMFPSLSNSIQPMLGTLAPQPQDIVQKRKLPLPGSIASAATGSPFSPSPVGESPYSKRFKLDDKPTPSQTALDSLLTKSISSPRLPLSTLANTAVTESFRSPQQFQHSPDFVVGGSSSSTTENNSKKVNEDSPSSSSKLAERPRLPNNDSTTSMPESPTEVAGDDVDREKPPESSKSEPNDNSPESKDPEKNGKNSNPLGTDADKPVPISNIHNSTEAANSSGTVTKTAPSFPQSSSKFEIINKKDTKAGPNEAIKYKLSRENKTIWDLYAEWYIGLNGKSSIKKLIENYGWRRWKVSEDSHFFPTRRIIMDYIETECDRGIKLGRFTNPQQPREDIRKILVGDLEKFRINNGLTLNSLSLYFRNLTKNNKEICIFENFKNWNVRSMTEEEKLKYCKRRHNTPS
# Assay: PBM E-score (8-mer binding enrichment) (E-score (-0.5 to 0.5)); higher = stronger / more preferred TF binding
# Conditions: protein concentration: 100 nM; construct: GST-full length
# Procedure: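 Universal 'all 10-mer' protein binding microarrays (Agilent AMADID 015681) probed with GST-tagged S. cerevisiae TFs (full-length or DBD) made by in vitro transcription/translation (PURExpress), about 100-200 nM. Bound TF was detected with fluorescent anti-GST. Each ungapped 8-mer (which stands for itself and its reverse complement) is scored by the PBM enrichment score (E-score), a modified Wilcoxon-Mann-Whitney statistic from -0.5 to +0.5, computed with the Universal PBM Analysis Suite. Scale: above 0.35 generally sequence-specific binding.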
row,Sequence,PBM E-score
1,CTCTGCGC,-0.22
2,AAGCACCC,0.283
3,AGGAATAC,0.0815
4,TAATAGGA,0.278
5,CGCCTGCA,-0.117
6,GCCACAAA,0.0996
7,CCGTCTCG,-0.0715
8,GAGCATAC,-0.155
9,CCCTTGCA,-0.097
10,CGCAGCGC,0.15
11,CACCACTC,0.134
12,GAGTTGCA,-0.0956
13,CGAAGCCG,0.285
14,AACCGGGT,0.0617
15,ACAGATAG,-0.00305
16,GGTATCTA,0.292
17,AGCGGGCA,-0.156
18,TAGCGCCA,0.181
19,AAAGCCAA,0.0021
20,ACTCTTCC,-0.211
21,CAGCTGCG,0.061
22,TATCCTGA,0.156
23,ACCATTTA,0.0518
24,TACCTAAA,0.0795
25,GAAGAGAA,0.0371

row,Sequence,PBM E-score
1,CCGGCACC,0.28
2,CGCCATAC,0.127
3,CGCTAGGC,-0.216
4,CAAATCGG,0.0561
5,ACAGCTTC,0.345
6,TCAGCTAA,-0.225
7,AGGGCGTC,0.26
8,GCTGCGTA,0.286
9,ATTAGACG,0.295
10,AACAGGAC,0.162
11,ACGAGCAC,-0.0665
12,CGGGAAAC,0.191
13,CTCGGGCC,-0.107
14,AACTGGCA,0.0707
15,GTACTTGA,-0.209
16,AAAGGACG,0.025
17,TACAAGAA,0.379
18,GCCGAGTA,0.115
19,ACTAGTCG,0.065
20,AACACCGT,-0.132
21,ACAGGATA,0.177
22,ACGTAGCA,-0.079
23,ATAAGTGA,-0.119
24,GATAGGAA,0.208
25,TCATCCAA,-0.114

row,Sequence,PBM E-score
1,AAAGTGGA,0.24
2,GCAGGGGA,-0.102
3,TGTAGACA,-0.0678
4,AGGATTCG,0.126
5,CGTAGAAG,0.275
6,ATACTGCA,0.0345
7,CGCTGCTA,0.155
8,ATAGGAAG,0.414
9,CAAAGAAG,0.184
10,GCACCCAA,0.303
11,CGACGCCG,0.349
12,AACACCCA,-0.0911
13,GCCATCCA,0.086
14,CACGCACC,0.0442
15,CAGGAATC,0.394
16,ACCGCTTG,-0.0218
17,GTTTTGTA,0.0369
18,CGCGTCCA,0.245
19,CGTGGATC,0.00349
20,ACCGAATA,-0.0481
21,TCCAAAGA,0.0425
22,ATGGCAGC,0.0656
23,ACGCCCGC,0.105
24,AGGAGCCG,0.269
25,CGAGTCCA,-0.051

row,Sequence,PBM E-score
1,CCGCATCC,0.31
2,AAGATGCA,0.0396
3,TCGCCTAA,0.0844
4,ACCCTGAA,0.192
5,AAAACGCT,-0.0686
6,GATGCTAA,0.372
7,AATGCCAA,0.042
8,ACGTCCAA,0.00712
9,CGCACCTA,0.0792
10,GACAGGAA,0.316
11,CACCATAC,0.0726
12,CGGACGTC,0.134
13,GCGCCCTA,0.319
14,TCTCAAAA,0.137
15,AGCTTCTA,0.297
16,CCTTCCAC,0.208
17,GTCGCAAC,0.0865
18,ACTGCGTA,0.062
19,GCGTCCAA,0.372
20,TCGCCGCA,0.0198
21,AATAGAGA,-0.0168
22,GATCACCA,-0.0057
23,AATTACAG,0.283
24,CATAGACG,0.0886
25,CGTTCCCA,-0.0578

row,Sequence,PBM E-score
1,GCGCTGCC,0.0863
2,CCCGTTAG,0.0113
3,CACCGGAA,0.266
4,GAGCGCCC,0.234
5,ACAAGCAT,0.15
6,CAAGCTTC,0.232
7,GCAGAGTA,-0.0213
8,GCGCATCA,0.0737
9,AAAGTGGC,0.295
10,CCGCAGCC,0.223
11,GCAGCTAA,0.329
12,CGAGTCCC,0.168
13,AGATCCAA,0.186
14,CCACCCTC,-0.00165
15,ACAGTGGC,0.00948
16,AACTTCCC,-0.0101
17,AGGCGTCC,0.387
18,ATGACCCG,-0.321
19,CAAGCGCG,-0.0724
20,AATGGAAC,0.154
21,ATAGGAAA,-0.0777
22,TACTTCCA,0.121
23,CGCCAAAG,0.0195
24,AGTCTAGC,0.0246
25,ACCGCCAT,-0.181

row,Sequence,PBM E-score
1,GCGGGCAA,-0.146
2,CACCGGTC,-0.271
3,GTGGGAGA,0.0205
4,CCCGCGAC,-0.167
5,AGCCCGTG,-0.0206
6,AGTAGAAC,0.0351
7,AGGAATCC,0.459
8,ACGGGAAT,0.111
9,AGCAACCT,0.316
10,ATGGCGCC,0.343
11,ACAGGAAC,0.144
12,CCAGATCC,0.185
13,TCACTAAA,0.134
14,GAAGCTCA,0.224
15,ACCAGAAA,0.0905
16,ACCAACCT,-0.0617
17,GGACTCCA,0.345
18,AGCTTCGA,0.0125
19,GCAAACTA,0.0887
20,GGAACGGA,-0.0468
21,AAGGAACC,0.285
22,ATCAGCCG,-0.264
23,TATTAAAA,0.243
24,TAAAGGAA,0.314
25,AGCACCCA,0.351

row,Sequence,PBM E-score
1,AAGCAACC,0.0616
2,ATGTTCCG,-0.119
3,ACGTTCTC,-0.172
4,AGAACCGG,0.214
5,TGACTCCA,0.0388
6,GGATGGCA,-0.167
7,CTACCGTC,-0.0298
8,TCGGGGCA,0.161
9,AACTCGGA,0.0328
10,CTGGGCAC,0.239
11,ACACTATC,-0.0774
12,AGCATCCC,0.33
13,ACAAGATG,0.294
14,CAGTTCGG,0.0773
15,AGCCATGC,-0.346
16,GGGAGTGA,-0.0739
17,CTCGGGGC,-0.101
18,GAGAGTGA,-0.261
19,GGACAACA,-0.253
20,AGACCGAA,-0.18
21,CTTCCGGC,0.111
22,CACGGAGC,0.101
